Test results as given in PubChem BioAssay AID504339 (National Center for Advancing Translational Sciences (NCATS), 2011).
Hit rate of the full screen: of about 390,000 compounds, about 17,000 (4.4%) were called active. Not shown: some 8% with an inconclusive outcome. Calls follow the shape of the dose curve; as a rule, active = well fitted inhibition curve with a large enough effect; inconclusive = small, poorly fitted or top-dose-only effect; inactive = no such curve, though single readings can be large or run the other way. For the sample, actives were picked, then their nearest neighbours and some compounds at random.

What follows are molecules tested against Lysine-specific demethylase 4A (Homo sapiens) (UniProt O75164) (assay: qHTS Assay for Inhibitors of JMJD2A-Tudor Domain). Conditions: AlphaScreen JMJD2A-Tudor / H3K4me3 peptide binding; series mostly up to 114 µM; activity change, negative = inhibition: at the top concentration.
Sequence of Lysine-specific demethylase 4A (Homo sapiens) (O75164 whole entry, looked up, the tested form may be a part): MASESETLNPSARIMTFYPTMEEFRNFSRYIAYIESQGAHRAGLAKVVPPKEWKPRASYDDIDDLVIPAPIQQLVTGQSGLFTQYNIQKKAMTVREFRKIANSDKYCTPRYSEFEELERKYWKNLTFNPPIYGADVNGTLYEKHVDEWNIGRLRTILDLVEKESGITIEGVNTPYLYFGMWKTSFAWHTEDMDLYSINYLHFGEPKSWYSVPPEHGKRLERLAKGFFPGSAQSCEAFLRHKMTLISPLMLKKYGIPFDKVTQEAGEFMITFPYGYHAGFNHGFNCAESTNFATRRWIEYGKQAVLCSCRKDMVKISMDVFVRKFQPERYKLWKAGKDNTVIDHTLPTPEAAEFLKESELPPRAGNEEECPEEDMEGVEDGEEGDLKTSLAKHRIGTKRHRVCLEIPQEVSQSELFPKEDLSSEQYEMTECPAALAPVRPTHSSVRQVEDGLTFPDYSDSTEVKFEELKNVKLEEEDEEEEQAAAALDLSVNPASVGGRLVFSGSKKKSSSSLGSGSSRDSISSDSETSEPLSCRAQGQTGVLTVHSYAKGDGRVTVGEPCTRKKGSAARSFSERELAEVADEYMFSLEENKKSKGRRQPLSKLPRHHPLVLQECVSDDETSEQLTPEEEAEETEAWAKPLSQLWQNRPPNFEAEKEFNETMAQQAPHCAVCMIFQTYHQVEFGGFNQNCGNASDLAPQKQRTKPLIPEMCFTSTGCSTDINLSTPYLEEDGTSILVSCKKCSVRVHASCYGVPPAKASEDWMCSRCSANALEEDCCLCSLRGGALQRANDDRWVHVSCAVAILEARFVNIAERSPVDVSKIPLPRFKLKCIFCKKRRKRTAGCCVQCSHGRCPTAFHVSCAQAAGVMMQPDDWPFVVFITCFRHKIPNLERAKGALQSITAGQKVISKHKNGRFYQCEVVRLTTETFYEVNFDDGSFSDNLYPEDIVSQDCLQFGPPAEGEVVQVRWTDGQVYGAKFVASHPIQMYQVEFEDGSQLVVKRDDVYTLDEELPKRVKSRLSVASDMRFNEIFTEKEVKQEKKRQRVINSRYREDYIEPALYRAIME
% is scaled to controls: 0 for no effect and ±100 for the full control effect; potency is read from the fitted curve at half-maximal effect.
Also: nearly all actives have a fitted effect of over 50% in size.

Activity change, negative = inhibition, inactive:
Cc1ccccc1Nc1nc(N)nc(CSc2nnc3ccccn23)n1 -1.03%, CCOC(=O)C1CCN(c2c(Nc3cc(C)cc(C)c3)c(=O)c2=O)CC1 1.41%, COc1cccc(NC(=O)CN2C(=O)c3ccccc3Sc3ncccc32)c1 -27.8%, Cc1ccc(NC(=O)Nc2sc3nc4n(c(=O)c3c2C)CCC(C)CC4)c(Cl)c1 (stereo not drawn) -6.18%, CCCN(CCC)S(=O)(=O)c1ccc(C(=O)Nc2sc3c(c2C(=O)OC)CCN(CC)C3)cc1 -9.17%, CCOC(=O)CSc1nnc(CNC(=O)c2cccs2)n1-c1cc(OC)ccc1OC -5.76%, CCOc1ccc(OCC)c(Nc2nc3ccccc3n3nnnc23)c1 -3.36%, CCCCc1ccc(NC(=O)NCc2cccnc2)cc1 5.32%, COc1ccc(OC)c(NC(=O)CN(C)CCOc2ccc(Br)cc2)c1 -21.7%, COc1c(Cl)cc(Cl)cc1C(=O)Nc1cccc2cccnc12 -11.9%, Cc1[nH]n(-c2ccc([N+](=O)[O-])cc2)c(=O)c1C=NCCN1CCN(C(=O)c2ccccc2F)CC1 -10.6%, Cc1nn(Cc2ccc(F)cc2)c(C)c1NC(=O)c1cc(CC(C)C)on1 -9.56%, Cc1oc2c(c1C(=O)N1CCOCC1)C(=O)c1ccccc1C2=O -5.52%, COc1ccc(C2=NC3(CCCCC3)N(CC(=O)Nc3ccc(C(C)C)cc3)C2=O)cc1 -11.7%, O=C(N/N=C\c1cccc(Br)c1)c1ccccc1-n1cccc1 -14.5%, CCOc1ccc(NC(=O)c2c(NCc3cccc(OC)c3OC)sc3c2CCC3)cc1 -25.3%, COc1ccc2[nH]cc(CCN3C(=O)c4ccc(C(=O)O)cc4C3=O)c2c1 -10.6%, Cc1ccc(NC(=O)C2CC2)cc1S(=O)(=O)N1CCOCC1 -17.9%, COc1ccc(N(CC(=O)NCCc2ccc(Cl)cc2)S(=O)(=O)c2c(C)nn(C)c2C)cc1 -6.67%, CCCCn1c(=S)[nH]c2cc(S(=O)(=O)N3CCCCC3)ccc21 -17.6%, COc1ccccc1C(=O)N/C(=C/c1ccc2c(c1)OCO2)C(=O)Nc1cccc(C(=O)O)c1 -8.7%, CCN(c1ccccc1)S(=O)(=O)c1cc(C(=O)NCc2ccccn2)ccc1C -17.2%, CN(C)Cc1cn(-c2ccccc2)nc1-c1ccccc1 -7.09%, Cc1cccc(C(=O)Nc2ccc(-c3nc4ncccc4o3)cc2C)c1 -20.7%, CC(C)c1ccc(C(=O)NCCCc2ccccc2)cc1 14.9%, COc1ccc(CNC(=O)c2cc3c(=O)[nH]c4ccc(C)cc4c3s2)c(OC)c1 -7.27%, CCc1nc2c(cnn2-c2ccc(C)cc2)c(=O)n1-c1ccc(C)cc1 -8%, Cc1sc2ncn(CC(=O)N3CCN(c4ccc(F)cc4)CC3)c(=O)c2c1S(=O)(=O)N1CCN(c2ncccn2)CC1 -19.1%, COc1ccc(CCNC(=O)c2ccc3c(c2)sc2nc(-c4ccc(C)cc4)cn23)cc1OC -2.96%, CCOc1ccccc1N1C(=O)CC(Sc2nccc(C)n2)C1=O (stereo not drawn) 10.5%, CCOC(=O)c1ccc(N2C(=O)c3n[nH]c(C)c3C2c2ccc(O)c(OC)c2)cc1 (stereo not drawn) -19.7%, Cc1cc(S(=O)(=O)NCc2ccccn2)c(Cl)cc1Cl 4.12%, CCOC(=O)c1nc(-c2ccc3c(c2)OCO3)[nH]c1C -12.5%, Cc1ccc(OCCSc2nc3ccc(NC(=O)COc4ccc(C)cc4)cc3s2)cc1 -18.9%, Cc1nc2c(c(C)nn2-c2ccccc2)c(C)c1CCC(=O)NCCc1ccc(Cl)cc1 -8.72%, COc1ccccc1CNC(=O)c1ccc(CS(=O)c2ccccc2Cl)o1 (stereo not drawn) 8.79%, CCc1cc2c(cc(C(=O)OC)n2Cc2nc(-c3ccc(C)cc3)oc2C)s1 -12.4%, Cc1cccc(C(=O)N2CCN(S(=O)(=O)N3CCCCC3)CC2)c1 1.46%, CCOc1cccc(CC(=O)N2CCc3c([nH]c4ccccc34)C2c2ccc(OC)cc2)c1OCC (stereo not drawn) -31.5%, COc1ccc(CNC(=O)CS(=O)Cc2nc(-c3cccc(C)c3)oc2C)cc1 (stereo not drawn) -14.5%, CCCCCn1c(CCCNC(=O)c2ccccc2OC)nc2ccccc21 -15.7%, O=C(CSc1oc(-c2ccco2)nc1S(=O)(=O)c1ccc(Cl)cc1)c1ccccc1 -29%, CC(C)(C)NC(=O)CSc1nc(-c2ccc(F)cc2)cc(C(F)(F)F)n1 11.3%, CCN(C(=O)Cn1cnc2sc(C)c(S(=O)(=O)N3CCN(c4ncccn4)CC3)c2c1=O)c1ccccc1F -6.14%, CCOC(=O)c1ccc(NC(=O)C2CC(=O)N(c3ccc4c(c3)OCCO4)C2)cc1 (stereo not drawn) -16.7%, O=C(c1cccs1)c1cn(CCOc2ccc(Cl)cc2)c2ccccc12 -16.5%, CCOC(=O)c1cccc(NC(=O)c2cc(CN3CCCC3)on2)c1 -11.3%, COc1cccc2c1cc1c(=O)n(CC(=O)N3CCN(c4ccccc4)CC3)nc(C)n12 -14.5%, Cc1cc(OCC(=O)Nc2ncn[nH]2)c(C)c(C)c1Br -7.56%, C#CCOCCOCCOCCNc1nc(N2CCN(C(=O)Cn3cc(CCO)nn3)CC2)nc(N2CCN(C(=O)[C@H](CCCCN)n3cc(CCCC)nn3)CC2)n1 -18.8%, Cc1nn(CC(=O)N2CCN(c3cccc(C(F)(F)F)c3)CC2)c(=O)c2cc3sccc3n12 -5.45%, CSc1ncc(C(=O)NCc2ccccc2Cl)c(C(F)(F)F)n1 -0.99%, Cc1ccc(N2CC(NC(=O)Cc3cccs3)CC2=O)cc1 (stereo not drawn) -0.325%, CC/C=C/C(=O)N1CC2(CC(c3cccc(NC(=O)CC)c3)=NO2)C[C@H]1C(N)=O (stereo partly drawn) -15.5%, O=C(/C=C/c1ccccc1)N1CCN(Cc2cc(=O)n3nc(-c4ccccc4F)sc3n2)CC1 -0.325%, Cc1ccccc1OCc1nc2c3cnn(-c4ccccc4F)c3ncn2n1 1.74%, Cc1ccc(NC(=O)CN2C(=O)CC(C)Sc3ccccc32)c(C)c1 (stereo not drawn) -13.1%, CC(=O)Nc1ccc(N2C(=O)CC(Sc3nccc(C)n3)C2=O)cc1 (stereo not drawn) -13.9%, CC(C)c1ccc(NC(=O)CN(C)S(=O)(=O)c2ccc3c(c2)c(=O)n(C)c(=O)n3C)cc1 0.337%, O=C(Cn1cc(C(F)(F)F)ccc1=O)N/N=C/c1ccc(Cl)cc1Cl -21.3%, COc1cccc(C(=O)N(Cc2cccc(Cl)c2)Cc2ccco2)c1 -9.03%, Cc1cccc(CC(=O)Nc2cccc(-c3cn4cccnc4n3)c2)c1 -21.6%, Cc1ccc(N2CC(C(=O)Nc3ccc(S(=O)(=O)N4CCCC4)cc3)CC2=O)cc1C (stereo not drawn) -14.3%, CNc1nc(=O)n(C2CCCO2)cc1C (stereo not drawn) -6.25%, COc1cccc(CNCCSc2nnnn2C)c1OCc1ccccc1Cl -2.24%, O=C(CN1CCN(C/C=C/c2ccccc2)CC1)Nc1ccc(F)cc1F -23.1%, COc1ccc2ncc3c(-c4ccc(C)c(C)c4)nn(CC(=O)NC4CCCC4)c3c2c1 -12.3%, COc1ccc(-c2cn3nc(N4CCCC(C(=O)NCCCOC(C)C)C4)sc3n2)cc1 (stereo not drawn) -17.2%, CCOC(=O)c1oc2ccc(S(=O)(=O)n3nc(-c4ccccc4OC)cc3N)cc2c1C -22.2%, CCOC(=O)c1[nH]c(C)c(CCC(=O)NCc2ccccc2C)c1C -30.2%, Cc1cccc(NC(=O)CSc2nc(-c3ccco3)cc(C(F)(F)F)n2)c1C 11.7%, CC1CCN(C(=O)Cn2c(=O)n(-c3ccc(Cl)cc3)c(=O)c3c4c(sc32)CCC4)CC1 -8.53%, O=C(NCc1ccc(F)cc1)c1ccc(Cn2c(SCc3ccc(F)cc3)nc3cccnc32)cc1 -4%, O=C(Cn1ncc2c3ccccc3n(Cc3ccccc3)c2c1=O)NC1CCCCCC1 -9.73%, Cc1ccc(Cl)cc1-n1ncc2c(N3CCC(C(N)=O)CC3)ncnc21 -7.65%, COc1ccc(OCCCC(=O)Oc2ccc(OC)cc2)cc1 -6.34%, CCOC(=O)c1c(NC(=O)CSc2cn(CCNC(=O)c3cccc(C(F)(F)F)c3)c3ccccc23)sc2c1CCC2 -19.4%, Cc1ccc(NC(=O)c2ccc(CN3CC(=O)N4CCCCC4C3=O)cc2)c(Cl)c1 (stereo not drawn) -13.5%, Cc1n[nH]c(=O)n1-c1ccc(Oc2ccccc2)cc1 -11%

Potency, active:
Cc1ccccc1CN1C[C@@H]2C[C@@H](c3cn(C)nc3-c3ccccc3)N3CCC[C@@]23C1=O 63.1 µM, Clc1c(OCCCn2ccnc2)ccc2ccccc12 56.2 µM, Cc1ccc(OCCCCN2CCCCC2)c(Br)c1 0.794 µM, CC(=O)N1CC[n+]2c(-c3ccc([N+](=O)[O-])cc3)csc21 7.94 µM, C=CCn1c(=S)[nH]c2scc(-c3ccco3)c2c1=O 28.2 µM, CCN(C(=O)Cc1nc(N)n[nH]1)C1(C(=O)Nc2ccccc2)CCCCC1 100 µM, Nc1ccc(Nc2ccccc2)cc1 39.8 µM, O=C(c1cc2c(s1)CCC2)N1CCN(c2ccccc2)CC1 20 µM, Cc1cccc(-n2c(N)c(C(=O)N3CCN(C)CC3)sc2=S)c1 79.4 µM, CCOc1ccccc1/C=c1\sc2nc(-c3ccco3)nn2c1=O 56.2 µM, O=C(O)C1CCN1C1CCCCC1 (stereo not drawn) 31.6 µM, COc1ccc(CC(=O)N/N=C(\C)c2ccccn2)cc1 89.1 µM, CCc1ccc(NC(=O)c2sc3nc4c(cc3c2N)CN(CC)CC4)cc1 56.2 µM, CC(=O)c1c(C)[nH]c(=S)c(C#N)c1-c1ccc(F)cc1 5.62 µM, CCC(C)(C)NC(=O)C(c1cccc(OC)c1OC)N(CC(C)C)C(=O)CCC(=O)Nc1cc(C)on1 (stereo not drawn) 11.2 µM, O=C(CN1CCN(c2ccc(O)cc2)CC1)Nc1ccc(-c2ccccc2)cc1 50.1 µM, CC1(C)Cc2c(sc(NC(=O)C(=O)N3CCOCC3)c2C#N)CO1 14.1 µM, CCC(C)NCCOCCOc1ccc(Br)cc1C (stereo not drawn) 28.2 µM, O=C(O)C1OC(C(=O)O)C2C1C(F)(F)C2(F)F (stereo not drawn) 28.2 µM
